In PubChem BioAssay AID504660 (National Center for Advancing Translational Sciences (NCATS), 2011):
Several values for one entry are separate records, joined by “and”; a condition that tells them apart may be missing. Equal entries are not always repeated. Screen size: about 360,000 compounds; about 3,700 (1%) were called active. The sample holds actives, similar compounds and a random draw of the others, so the mix is not that of the screen. No stated cut-off is given here; in the data, active means activation above about 30%; inactive means the rest. More than one record can exist for a structure, and the calls need not agree.

Each compound was assayed against D(1A) dopamine receptor (Homo sapiens) (UniProt P21728) (assay: Allosteric Agonists of the Human D1 Dopamine Receptor: qHTS). Conditions: HEK293 T-REx D1 cells, calcium flux, agonist mode; at 2 µM; stronger effect = higher value.
Sequence of D(1A) dopamine receptor (Homo sapiens) (P21728 whole entry, looked up): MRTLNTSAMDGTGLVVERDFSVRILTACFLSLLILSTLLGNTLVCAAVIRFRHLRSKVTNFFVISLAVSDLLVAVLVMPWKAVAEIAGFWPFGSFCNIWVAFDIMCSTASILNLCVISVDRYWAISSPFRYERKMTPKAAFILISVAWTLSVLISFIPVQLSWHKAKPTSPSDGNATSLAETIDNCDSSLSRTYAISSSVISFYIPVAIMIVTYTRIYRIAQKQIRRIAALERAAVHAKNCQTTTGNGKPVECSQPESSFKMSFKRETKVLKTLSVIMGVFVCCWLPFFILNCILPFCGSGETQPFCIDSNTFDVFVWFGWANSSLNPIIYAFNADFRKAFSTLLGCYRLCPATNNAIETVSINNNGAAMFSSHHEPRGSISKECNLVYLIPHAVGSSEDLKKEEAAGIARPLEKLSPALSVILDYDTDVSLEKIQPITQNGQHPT
Method in brief: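 Agonism was scored from calcium flux recorded over 180 s (1 read/s) after pintool compound addition, following a 10-cycle baseline. Cells were inducible force-coupled HEK293 TREx D1, plated overnight at 30 C and loaded with no-wash calcium dye.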
Further: 0% is about no effect.

SMILES	activation
Cn1c(=O)c2c(n3c4ccccc4nc13)NC(=O)CC2c1cccc(Cl)c1 (stereo not drawn)	3.64% (inactive)
COc1cccc(-c2ccc3c(c2)S(=O)(=O)c2cccc(C(=O)O)c2C3=O)c1OC	0.629% (inactive)
O=C(/C=C/c1ccc(N2CCOCC2)cc1)c1ccccc1	108% (active)
CCC(=O)N1c2ccccc2CC1C(=O)N1CCN(c2cccc(OC)c2)CC1 (stereo not drawn)	-0.217% (inactive)
COc1ccc(CN2CCN(Cc3ccc(OC)c(OC)c3OC)CC2)cc1	1.73% (inactive)
CCN(CC)C(=O)CSc1nc2cc3c(cc2c(=O)n1CCCC(=O)NCc1ccc2c(c1)OCO2)OCO3	0.699% (inactive)
COc1ccc(Cl)cc1N(C)C(=O)c1cc2c(=O)oc3ccc(C)cc3c2s1	1.68% (inactive)
COc1ccc(C(CNCC(=O)Nc2ccccc2F)N(C)C)cc1 (stereo not drawn)	0.114% (inactive)
Cc1c(Cl)cccc1-c1ccc(CNCCCSc2nnnn2C)o1	68.7% (active)
N=C(N)SCc1cccc2ccccc12	47.6% (active)
O=S(=O)(c1ccc2c(c1)OCCO2)N1CCN(S(=O)(=O)c2cc(F)ccc2F)CC1	6.6% (inactive)
Cc1cccc(NC(=O)N2CCC(CN3CCc4ccccc4C3)CC2)c1C	6.8% (inactive)
CCc1ccc(NC(=O)CCCc2nnc3n(CCCOC)c(=O)c4sccc4n23)cc1	2.87% (inactive)
Cc1ccc(C(=O)Nc2nc(-c3ccccc3)ns2)cc1	-0.0471% (inactive)
COc1ccccc1S(=O)(=O)c1c(C)cc(C)[nH]c1=O	3.01% (inactive)
C/C(N)=C(/C#N)C(=O)COC(=O)C1=NN(c2ccccc2)C(=O)CC1	2.53% (inactive)
Cc1ccc(S(=O)(=O)N2[C@@H](c3cccc(Cl)c3)C(C(=O)O)=CC[C@H]2c2ccc(Cl)c(Cl)c2)cc1	43.2% (active)
COc1ccc(-c2nc3ccc(C(=O)NCc4ccc(C)cc4)cc3nc2-c2ccc(OC)cc2)cc1	-0.317% (inactive)
c1cnc(NC2C3CC4CC(C3)CC2C4)nc1 (stereo not drawn)	7% (inactive)
Cc1ccc(C(=O)N2c3ncnn3C3(CCCCC3)[C@@H]3CCCC[C@@H]32)cc1	-0.224% (inactive)
CCC(C(=O)Nc1cccc(-c2nc3cccnc3s2)c1C)c1ccccc1 (stereo not drawn)	6.2% (inactive)
CCc1c(C)sc(NC(=O)c2ccc(Br)o2)c1C(=O)OC	32.9% (active)

SMILES	activation
Cc1ccc(O)c(NC(=S)NC(=O)COc2ccc(Br)cc2)c1	54.2% (active)
COc1ccc(CCNC(=O)CCCCn2c(=O)c3ccccc3n(Cc3ccccc3C)c2=O)cc1OC	13.8% (inactive)
O=c1n(Cc2cccc(C(F)(F)F)c2)c2ccccc2c2nc(-c3ccccc3)nn12	5.18% (inactive)
Cc1ccc(CNS(=O)(=O)c2ccc(-c3cc(C(F)(F)F)on3)s2)cc1	0.651% (inactive)
CC(C)(C)N(Cc1ccccc1)C(=O)c1ccncc1	-0.455% (inactive)
CN(C)c1ccc(NC(=O)CSc2nc(-c3ccco3)cc(C(F)(F)F)n2)cc1	-0.482% (inactive)
O=C1CCCc2cc(S(=O)(=O)N3CCCC(C(=O)NCc4ccccc4)C3)ccc2N1 (stereo not drawn)	1.11% (inactive)
CCOC(=O)C1CCN(C(=O)CSc2c3c(nc4ccc(Cl)cc24)CCCC3)CC1	3.05% (inactive)
CCc1ccc(S(=O)(=O)Nc2cc3c(C(=O)OCc4ccccc4)c(C)oc3c3ccccc23)cc1	5.87% (inactive)
CCOC(=O)C1CCCN(C(=O)Cn2ncc3c(C)n(Cc4ccc(F)cc4)c(C)c3c2=O)C1 (stereo not drawn)	5.3% (inactive)
CN(C)CCCNC(=S)N1CCC(c2nc3ccccc3[nH]2)CC1	-0.699% (inactive)
Cc1cccc(NC(=O)c2ccc3nc(C(C)C)oc3c2)c1C	2.14% (inactive)
CC(=O)NC(=S)NNC(=O)c1ccc(Br)cc1	0.645% (inactive)
CC(C)CC(NS(=O)(=O)c1ccc2c(c1)oc(=O)n2C)C(=O)NCc1ccccc1Cl (stereo not drawn)	3.12% (inactive)
Cc1ccc(C)n1-c1nnc(N2CCC(C(=O)NCc3ccc(F)cc3)CC2)s1	2.04% (inactive)
COc1ccc(-c2cc(-c3ccc(F)cc3)nc3c2COc2ccccc2-3)cc1	-0.494% (inactive)
CCCN1C(=O)C(Cc2nc3ccccc3c(=O)n2-c2ccccc2)c2cc(C)ccc21 (stereo not drawn)	5.26% (inactive) and 5.84% (inactive)
COc1ccccc1-c1noc(-c2ccc(NCc3ccccc3)c([N+](=O)[O-])c2)n1	-1.19% (inactive)
COc1cc(NC(=O)NCC2CCN(Cc3ccc(C)cc3)CC2)cc(OC)c1OC	2.18% (inactive) and 0.967% (inactive)
O=c1c(NCc2cccs2)nccn1-c1ccccc1	2.15% (inactive)
Cc1cc(C)c(NC(=O)C[N+](C)(C)CC(O)COc2cccc3ccccc23)c(C)c1 (stereo not drawn)	62.2% (active)
CCOC(=O)c1ccc(CSc2nnc3cc(C)c4ccccc4n23)cc1	4.34% (inactive)

SMILES	activation
c1ccc(C[C@H]2CNCCN2CCC23CC4CC(CC(C4)C2)C3)cc1	39.5% (active)
CCOc1ccc(CNCCSc2nnnn2C)cc1	-0.463% (inactive)
O=C(CSc1nc2ccccc2nc1Cc1ccccc1)N1CCCCC1	4.62% (inactive)
COc1cc(OC)c(N2CC(C(=O)Nc3cc(Cl)ccc3N3CCOCC3)CC2=O)cc1Cl (stereo not drawn)	6.25% (inactive)
Cc1ccc(-n2c(SCC(=O)Nc3cccc(F)c3)nc3c(oc4ccccc43)c2=O)cc1C	4.64% (inactive)
O=C(c1ccc(F)cc1)n1c(=S)nc2ccccn21	2.37% (inactive)
CCC(O)C1CCN(Cc2cn(-c3ccc(OC)cc3)nc2-c2cccc(F)c2)CC1 (stereo not drawn)	34.2% (active)
COc1ccc(CCC(=O)NCCc2csc(-c3ccc(Cl)cc3)n2)cc1	5.93% (inactive)
Cn1nnnc1SCCCNCc1cccc(OCc2ccc(Cl)cc2)c1	74.4% (active)
CC(C)c1ccc(NC(=O)Cn2c3ncccc3c(=O)n2-c2ccccc2)cc1	2.49% (inactive)
COc1cc(NC(=O)c2cc([N+](=O)[O-])ccc2Br)ccc1NC(=O)c1ccco1	0.47% (inactive)
CC(C)c1ccccc1OCC(O)CN(CC(O)COc1cccc2ccccc12)C(C)C (stereo not drawn)	6.15% (inactive)
Cc1ccc2c(=O)oc(N(C)C)nc2c1	1.52% (inactive)
O=C(NCCc1c[nH]c2ccccc12)c1cc2ccccc2oc1=O	4.67% (inactive)
Nc1ccc2nc3c(=O)[nH]c(=S)[nH]c3nc2c1	108% (active)
COc1cc(C(=O)NCc2ccc(-n3cccc3)cc2)cc(OC)c1OC	4.24% (inactive)
c1ccc2c(NC3C4CC5CC(C4)CC3C5)nc(N3CCOCC3)nc2c1 (stereo not drawn)	38.3% (active)
CC(=O)c1ccc(NC(=O)CSc2nnc(NC(=O)Nc3ccccc3)s2)cc1	2.71% (inactive)
CCOc1ccc(N(CC)C(=O)C2CCN(S(=O)(=O)c3cccc4nonc34)CC2)cc1	0.273% (inactive)
Cc1ccc2sc(N(Cc3cccnc3)C(=O)C3COc4ccccc4O3)nc2c1C (stereo not drawn)	20.1% (inactive)
CCC(C(=O)Nc1cccc(Cl)c1C)n1nc(-c2ccc(C)cc2)ccc1=O (stereo not drawn)	1.44% (inactive)
CCOc1ccc(CN2CCN(Cc3c[nH]c4ccccc34)CC2)cc1	33.4% (active)

SMILES	activation
CCn1c(=O)c(=O)n(CC)c2cc(N3CCCCC3)c(NC(=O)c3cccc(F)c3)cc21	-0.479% (inactive)
Cc1ccccc1CNC(=O)CCCn1nc(C)c2sc3ccccc3c2c1=O	5.39% (inactive)
COCCNc1nc(N)c([N+](=O)[O-])c(N2CCCCCC2)n1	2.99% (inactive)
COc1ccc(C(=O)NCCCN2CCOCC2)cc1Br	5.3% (inactive)
Cc1ccc2[nH]c3c(c2c1)CN(C(=O)CN1CCN(c2ccccc2)CC1)CC3	0.149% (inactive)
Cc1cccc(-n2cc(CN3CCN(C(=O)c4ncn[nH]4)CC3)c(-c3cccc(F)c3)n2)c1	1.07% (inactive)
COc1cc(CN(C(=O)c2ccccc2Br)c2ccccn2)cc(OC)c1OC	-2.08% (inactive)
CCc1nnc(SCc2nc(-c3cccc(C)c3)oc2C)c2cc3sc(C)cc3n12	1.16% (inactive)
COC(=O)c1cc(C(=O)CSc2nc(C)cc(C)n2)ccc1O	257% (active)
N#CN1CCC(NC(=O)c2ccc(F)cc2)CC1	3.29% (inactive)
Cc1ccccc1-n1c(C)cc(/C=N/NC(=O)c2ccc(CN3CCOCC3)cc2)c1C	9.59% (inactive)
CSc1nc(-c2ccc(F)cc2)nc2c1Cc1c(CO)cnc(C)c1O2	1.34% (inactive)
CCCn1c2ccccc2c2cnn(CC(=O)NCC3CCN(Cc4ccc(C)cc4)CC3)c(=O)c21	32% (active)
Cc1ccccc1CN1C(=O)c2ccccc2Sc2ccc(C(=O)NCCCN3CCOCC3)cc21	16.6% (inactive) and 53.8% (active)
Cc1oc(-c2ccccc2)nc1Cn1c(SCc2cccc(C(F)(F)F)c2)nc2cccnc21	3.89% (inactive)
O=C(N1CCOCC1)N1CCOCC1	2.44% (inactive)
Cc1ccc(Nc2c(-c3ccc(C)cc3)nc3cnccn23)cc1	3.9% (inactive)
CCOc1ccc(-c2nonc2NC(=O)c2oc3ccc(CC)cc3c2C)cc1	5.77% (inactive)
COC(=O)c1ccc(NC(=O)c2cc(S(=O)(=O)N3CCC(C)CC3)cn2C)cc1	6.51% (inactive)
CCCn1c(=O)c(-c2ccccc2)c(O)c2ccccc21	0.534% (inactive)
CCOc1cc(/C=C(\C#N)C(=O)Nc2ccccc2C)ccc1OCc1cc(=O)n2nc(CC)sc2n1	5.19% (inactive)
COc1ccc(-c2nc3ccccc3s2)cc1NC(=O)COc1ccccc1C	-0.142% (inactive)
